# Screens: PubChem, National Center for Advancing Translational Sciences (NCATS)
# Rows were chosen to be rich in hits. Some 7.8% of all compounds tested hit in one or more screens of this group.
# Vaccinia mCherry – qHTS for Stage-Specific Inhibitors of Vaccinia Orthopoxvirus: mCherry Reporter Primary qHTS; Vaccinia virus mCherry reporter infection, fluorescence; Potency, µM (highest dose often 36.5 µM), inactives show top-dose activity change, negative = inhibition, actives largely listed as inhibitors; hit rate 0.63% among 310,000; AID 720579, 2013; calls by dose curve; tested in A549 cells; also: potency is read from the fitted curve at half-maximal effect; nearly all actives have a fitted effect of over 35% in size
# HCMV antiviral – qHTS Assay for inhibitors of the human cytomegalovirus (HCMV); HFF cells, HCMV-luciferase reporter, 72 h; stronger effect = lower value; activity change, negative = inhibition, % at 57.5 µM; hit rate 4.5% among 410,000; AID 1259415, 2018; in the data active = activity change below about -60%; inconclusive = no clear call, values can overlap the other calls; inactive = above about -39%
#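 Steps: HFFs plated, 16 h 37C; compounds added; HCMV-luciferase added to MOI 1 PFU/cell; 72 h 37C; OneGlo reagent, 5 min room temperature; luminescence read, normalized to controls.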
# Lassa entry inh – qHTS for Inhibitors of binding or entry into cells for Lassa Virus | Lassa virus pseudotype entry inhibition, cell reporter | Potency, µM (series often up to 37.9 µM), for inactives: at the top dose activity change, negative = inhibition, usual class: inhibitors | hit rate 1.2% among 300,000; calls by dose curve; tested in HEK293 cells; also: potency is read from the fitted curve at half-maximal effect; nearly all actives have a fitted effect of over 50% in size
# MARV entry inh – qHTS for inhibitors of binding or entry into cells for Marburg Virus. Marburg virus pseudotyped entry inhibition, cell reporter. Potency, µM (highest dose often 37.8 µM), for the others: at the highest dose activity change, negative = inhibition, most hits filed as inhibitors. hit rate 1.8% among 300,000. AID 540276, 2011; calls by dose curve; tested in HEK293 cells; also: potency is read from the fitted curve at half-maximal effect
# Vaccinia Venus – qHTS for Stage-Specific Inhibitors of Vaccinia Orthopoxvirus: Venus Reporter Primary qHTS | Potency, µM (series often up to 36.5 µM), without a hit: at the highest dose activity change, negative = inhibition, actives largely listed as inhibitors | hit rate 0.46% among 330,000 | Vaccinia virus Venus reporter expression, fluorescence; calls by dose curve; tested in A549 cells; also: potency is read from the fitted curve at half-maximal effect; nearly all actives have a fitted effect of over 30% in size
# HCV inh – qHTS Assay for Inhibitors of Hepatitis C Virus (HCV) | Huh7.5.1 HCVcc-Cre infection, luciferase reporter, 44 h | Potency, µM (series often up to 41.8 µM), for inactives: top-dose activity change, negative = inhibition, hits mostly inhibitors | hit rate 3.4% among 340,000 | AID 651820, 2012; active = well fitted inhibition curve with a large enough effect; inconclusive = small, poorly fitted or top-dose-only effect, or another doubt; inactive = no such curve, though single readings can be large or run the other way; also: potency is read from the fitted curve at half-maximal effect
#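 Whole-lifecycle infectious HCVcc-Cre system; cells 1,000/well, compound then virus (~0.5 moi) added 4 h after plating, 44 h culture. Luciferase read 15 sec following 15 min substrate incubation, room temp.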
# * = called active by the depositor; i = inactive; ? = inconclusive; · = not tested or not shown; [ ] = another dose, or the depositor's remark. % is scaled to controls: 0 for no effect and ±100 for the full control effect.
SMILES,Vaccinia mCherry,HCMV antiviral,Lassa entry inh,MARV entry inh,Vaccinia Venus,HCV inh
CCOC(=O)C1=C(CC)Nc2ccccc2N=C1NC(=O)c1ccc(S(=O)(=O)N(C)C)cc1,?,-12,-10%,-8%,?,-13%
COc1ccc(Cl)cc1S(=O)(=O)Nc1cccc(-c2ccc(N3CCOCC3)nn2)c1,-15%,25,-7%[46.1 µM],·,-25%,·
CCc1ccc(NC(=O)CSc2nc(-c3cccc(OC)c3)nc3c2Cc2c(CO)cnc(C)c2O3)cc1,-11%,-35,0%[46.1 µM],·,-12%,·
NC[C@@H](O)c1ccc(O)c(O)c1,i,·,·,14µM*,-6%,·
O=C(Nc1nc(-c2ccc(F)c(F)c2)cs1)C1=COCCO1,·,-24,·,·,·,-28%
COc1cccc(C2c3[nH]c4ccccc4c3C[C@H]3C(=O)N(c4ccccc4C(=O)N4CCC[C@H]4C(=O)O)C(=O)N23)c1 (stereo not given in full),7%,34,·,·,5%,2.2µM*
Cc1cccc(C(=O)N2CCc3cc(CNC(=O)c4ccco4)ccc32)c1,-13%,-38,20%[46.1 µM],·,-23%,·
CC1CCc2[nH]c3ccc(C(=O)O)cc3c2C1 (stereo not given),·,-36,·,·,·,9%
Cc1ccc2c(c1)N(C(=O)CCC(=O)N1CCN(c3cccc(C)c3C)CC1)CCO2,?,?,·,·,?,10µM*
CC(=Nc1ccc(O)cc1)c1sc2ccccc2c1O,-15%,-20,5%,12%[46.1 µM],-24%,13µM*
Cc1ccc(Sc2ncccc2COC(=O)Nc2c(C)cccc2C)cc1,·,27,2.8µM*,-15%,?,?
S=C(Nc1cc(Cl)cc(Cl)c1)NC1CCN(Cc2ccccc2)CC1,·,-100*,·,·,·,10µM*
CC(=O)Nc1c(C)nn(-c2ccccc2)c1N1CCC(C(=O)NCc2cccc(Cl)c2)CC1,-4%[7.34 µM],19,-26%[46.1 µM],·,0%[7.34 µM],·
CCc1ccc(NC(=O)C2CCN(S(=O)(=O)c3ccc4c(c3)CC(C)N4C(C)=O)CC2)cc1 (stereo not given),-11%,-93*,·,·,?,2.8µM*
COc1cc(NC(=O)c2cccc(C)c2)ccc1NC(=O)c1cc2ccccc2o1,?,-87*,·,·,8.9µM*,?
COc1ccc(CNC(=O)c2ccc3nc(C(C)C)oc3c2)cc1OC,-21%,8,-25%[46.1 µM],·,-26%,·
Cc1ccc(S(=O)(=O)N[C@H](C(=O)OCC(=O)N2N=C(c3ccc(Cl)cc3)CC2c2ccco2)C(C)C)cc1 (stereo not given in full),?,82,?,?,?,13µM*
CCCCCc1c(-c2ccccc2OC)ncn1CCc1ccccc1OC,?,-83*,·,·,?,·
S=C(Nc1cccc(Br)c1)c1ccccc1,·,-74*,?,9%,·,-11%
COc1ccc2c(c1)c1c(c(=O)n(-c3cccc(C)c3)c(=O)n1CC(=O)NCC1CCCO1)n2C (stereo not given),5%,6,3%[46.1 µM],·,-1%,·
CN1N=C(C(=O)N2CCOc3ccc(CN4CCCC(C(=O)c5cccnc5)C4)cc3C2)CCC1=O (stereo not given),-12%,·,·,·,-7%,·
Cc1c(CC(=O)NCc2ccccc2)c(=O)oc2c(C)c(O)ccc12,-22%,-23,?,?,-12%,·
O=C(NCc1ccco1)C1CCN(C(=O)c2cc3sccc3n2Cc2ccc(F)cc2)CC1,-10%,-7,10µM*,4%,-30%,?
COc1ccccc1N1CCN(C(=O)C2CCC(Cn3c(=S)[nH]c4ccccc4c3=O)CC2)CC1 (stereo not given),·,-24,-24%,?,·,?
CNC(=O)c1c(NC(=O)c2ccc(S(=O)(=O)N(C)c3ccccc3)cc2)sc2c1CCN(C(C)C)C2,·,0,·,·,·,11µM*
C[C@@]12C(=O)Nc3cc(Cl)ccc3C(=O)N1[C@H]1c3cc(Br)ccc3OC[C@@H]1[C@@H]2c1ccccc1,-4%,-64*,·,·,-23%,10µM*
COc1ccc(NC(=O)c2cc(-c3cccc(OC)c3)on2)cc1,0%,40,?,23%[46.1 µM],-13%,-20%
Cc1cc(N2CCN(C)CC2)nc2ccc(NC(=O)Nc3ccccc3)cc12,i,?,1%[46.1 µM],·,-5%,·
COc1ccc2ncn(-c3cc(OC(C)c4ccccc4C(F)(F)F)c(C(N)=O)s3)c2c1 (stereo not given),·,·,0.22µM*,·,·,·
